Experiments:
Assay in all cases: DAPPL (digital affinity profiling via proximity ligation, sequencing); 10 mM Tris-HCl pH 7.5, 50 mM NaCl, 1 mM DTT, 4% glycerol, room temperature, 30 min; GST-TFs on glutathione beads, 16-mer random dsDNA library, 0.1% formaldehyde crosslink after washing; high values mean tight binding
FLI1 = biological target: T1, FLI1 (Homo sapiens, UniProt Q01543 1-452); conditions: protein: recombinant; tags: N-terminal GST; dsDNA, one strand shown
T1 sequence: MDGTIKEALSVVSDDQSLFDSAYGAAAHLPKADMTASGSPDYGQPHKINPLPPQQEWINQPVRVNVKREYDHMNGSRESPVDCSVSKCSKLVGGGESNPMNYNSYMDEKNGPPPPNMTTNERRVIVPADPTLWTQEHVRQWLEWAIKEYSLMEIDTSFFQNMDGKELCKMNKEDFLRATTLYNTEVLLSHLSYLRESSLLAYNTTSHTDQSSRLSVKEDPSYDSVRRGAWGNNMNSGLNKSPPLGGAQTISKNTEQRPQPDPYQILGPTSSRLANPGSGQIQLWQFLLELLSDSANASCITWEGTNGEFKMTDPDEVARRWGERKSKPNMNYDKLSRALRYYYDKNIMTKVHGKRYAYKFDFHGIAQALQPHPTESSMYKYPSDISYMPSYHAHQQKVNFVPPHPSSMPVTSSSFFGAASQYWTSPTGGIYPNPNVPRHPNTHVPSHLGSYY
Procedure, shortened: (§1)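 Sequencing on an Illumina NextSeq500 followed washing, crosslinking with 0.1% formaldehyde, proximity ligation (BsaI/T4 ligase, 1 h, 37 °C) and PCR amplification of pools that had been incubated for 30 min at room temperature with 200 nmole of a random double-stranded 16-mer DNA library in Tris/NaCl/DTT/glycerol buffer. Each pool held DNA-barcoded human transcription factors, expressed in yeast as GST fusions and captured on glutathione beads, plus a tag-only sample. Binding signal is a hexamer's read frequency for a factor divided by its frequency in the tag-only sample.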

ELK1 = biological target: T2, ELK1 (Homo sapiens, UniProt P19419 1-428); conditions: protein: recombinant; tags: N-terminal GST; dsDNA, one strand shown
T2 sequence: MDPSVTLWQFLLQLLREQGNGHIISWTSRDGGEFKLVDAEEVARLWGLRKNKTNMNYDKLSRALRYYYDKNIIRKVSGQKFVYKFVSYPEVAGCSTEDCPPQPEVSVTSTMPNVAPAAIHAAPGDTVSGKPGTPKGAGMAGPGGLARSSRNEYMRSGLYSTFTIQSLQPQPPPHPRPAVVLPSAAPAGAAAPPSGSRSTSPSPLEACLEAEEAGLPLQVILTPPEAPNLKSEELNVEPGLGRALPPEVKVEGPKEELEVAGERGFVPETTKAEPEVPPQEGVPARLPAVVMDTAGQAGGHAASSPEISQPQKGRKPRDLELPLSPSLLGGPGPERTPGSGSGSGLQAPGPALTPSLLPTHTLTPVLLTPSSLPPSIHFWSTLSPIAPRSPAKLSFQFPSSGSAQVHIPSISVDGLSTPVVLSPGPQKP
Procedure, shortened: as §1

GABPA = biological target: T3, GABPA (Homo sapiens, UniProt Q06546 1-454); conditions: protein: recombinant; tags: N-terminal GST; dsDNA, one strand shown
T3 sequence: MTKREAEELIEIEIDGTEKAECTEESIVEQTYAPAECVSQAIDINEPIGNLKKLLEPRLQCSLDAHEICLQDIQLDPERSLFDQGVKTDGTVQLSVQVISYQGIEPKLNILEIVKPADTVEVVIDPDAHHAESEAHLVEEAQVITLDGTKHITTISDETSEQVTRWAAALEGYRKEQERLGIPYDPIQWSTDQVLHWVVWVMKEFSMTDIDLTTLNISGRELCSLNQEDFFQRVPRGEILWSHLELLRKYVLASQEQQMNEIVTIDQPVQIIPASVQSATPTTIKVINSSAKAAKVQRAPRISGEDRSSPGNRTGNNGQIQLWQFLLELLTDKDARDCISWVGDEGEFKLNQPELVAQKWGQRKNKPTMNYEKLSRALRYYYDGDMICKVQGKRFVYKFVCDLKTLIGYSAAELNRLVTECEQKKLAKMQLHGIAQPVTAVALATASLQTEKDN
Procedure, shortened: as §1

ERG = biological target: T4, ERG (Homo sapiens, UniProt P11308 1-479); conditions: protein: recombinant; tags: N-terminal GST; dsDNA, one strand shown
T4 sequence: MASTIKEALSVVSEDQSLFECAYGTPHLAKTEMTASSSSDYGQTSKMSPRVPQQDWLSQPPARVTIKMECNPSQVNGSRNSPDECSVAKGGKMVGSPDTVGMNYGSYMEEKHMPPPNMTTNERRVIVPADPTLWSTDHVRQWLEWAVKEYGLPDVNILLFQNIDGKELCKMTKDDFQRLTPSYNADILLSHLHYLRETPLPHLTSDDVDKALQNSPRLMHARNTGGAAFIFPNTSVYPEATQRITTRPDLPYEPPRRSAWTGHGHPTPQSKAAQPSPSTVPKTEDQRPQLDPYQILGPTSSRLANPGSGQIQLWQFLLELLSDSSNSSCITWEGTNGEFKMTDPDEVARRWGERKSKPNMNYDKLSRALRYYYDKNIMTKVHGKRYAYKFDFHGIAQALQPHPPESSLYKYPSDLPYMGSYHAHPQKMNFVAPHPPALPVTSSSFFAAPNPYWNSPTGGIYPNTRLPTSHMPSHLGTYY
Procedure, shortened: as §1

ELF1 = ELF1 (Homo sapiens, UniProt P32519 1-619); conditions: protein: recombinant; tags: N-terminal GST; dsDNA, one strand shown
ELF1, sequence (P32519 whole entry): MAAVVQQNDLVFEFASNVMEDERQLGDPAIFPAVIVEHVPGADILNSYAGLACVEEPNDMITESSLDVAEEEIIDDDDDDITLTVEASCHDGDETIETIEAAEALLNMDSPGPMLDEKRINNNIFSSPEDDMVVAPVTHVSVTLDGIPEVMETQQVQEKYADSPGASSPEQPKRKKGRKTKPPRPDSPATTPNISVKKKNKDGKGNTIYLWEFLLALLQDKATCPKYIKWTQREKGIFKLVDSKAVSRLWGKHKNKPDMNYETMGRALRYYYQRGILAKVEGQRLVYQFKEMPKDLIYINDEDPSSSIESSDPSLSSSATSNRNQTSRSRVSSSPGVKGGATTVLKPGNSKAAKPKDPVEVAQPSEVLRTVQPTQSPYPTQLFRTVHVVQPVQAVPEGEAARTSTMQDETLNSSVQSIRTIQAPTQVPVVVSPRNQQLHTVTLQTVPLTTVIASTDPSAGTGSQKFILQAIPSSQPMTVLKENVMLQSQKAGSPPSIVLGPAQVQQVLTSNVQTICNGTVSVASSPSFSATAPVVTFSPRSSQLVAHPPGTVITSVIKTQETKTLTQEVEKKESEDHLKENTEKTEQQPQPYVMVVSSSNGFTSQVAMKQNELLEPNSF
Procedure, shortened: as §1

EHF = biological target: T5, EHF (Homo sapiens, UniProt Q9NZC4 1-300); conditions: protein: recombinant; tags: N-terminal GST; dsDNA, one strand shown
T5 sequence: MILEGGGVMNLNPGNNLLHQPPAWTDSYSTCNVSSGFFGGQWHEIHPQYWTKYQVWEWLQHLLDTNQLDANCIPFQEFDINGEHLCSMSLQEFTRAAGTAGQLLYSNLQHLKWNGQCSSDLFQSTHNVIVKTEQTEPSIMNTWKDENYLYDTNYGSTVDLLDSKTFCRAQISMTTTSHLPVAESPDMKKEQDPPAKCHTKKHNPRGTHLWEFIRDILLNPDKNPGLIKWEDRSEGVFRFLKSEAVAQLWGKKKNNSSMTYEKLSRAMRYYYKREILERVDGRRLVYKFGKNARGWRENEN
Procedure, shortened: as §1

SPI1 = SPI1 (Homo sapiens, UniProt P17947 1-270); conditions: protein: recombinant; tags: N-terminal GST; dsDNA, one strand shown
Procedure, shortened: as §1

SPIB = SPIB (Homo sapiens, UniProt Q01892 1-262); conditions: protein: recombinant; tags: N-terminal GST; dsDNA, one strand shown
SPIB, sequence (Q01892 whole entry): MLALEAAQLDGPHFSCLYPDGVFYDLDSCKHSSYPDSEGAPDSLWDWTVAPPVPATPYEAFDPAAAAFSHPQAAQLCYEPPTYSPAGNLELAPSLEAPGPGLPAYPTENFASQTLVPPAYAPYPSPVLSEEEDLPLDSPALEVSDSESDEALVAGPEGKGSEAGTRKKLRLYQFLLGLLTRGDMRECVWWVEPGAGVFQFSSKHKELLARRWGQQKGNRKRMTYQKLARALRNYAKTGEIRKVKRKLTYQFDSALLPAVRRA
Procedure, shortened: as §1

ELK3 = biological target: T6, ELK3 (Homo sapiens, UniProt P41970 1-407); conditions: protein: recombinant; tags: N-terminal GST; dsDNA, one strand shown
T6 sequence: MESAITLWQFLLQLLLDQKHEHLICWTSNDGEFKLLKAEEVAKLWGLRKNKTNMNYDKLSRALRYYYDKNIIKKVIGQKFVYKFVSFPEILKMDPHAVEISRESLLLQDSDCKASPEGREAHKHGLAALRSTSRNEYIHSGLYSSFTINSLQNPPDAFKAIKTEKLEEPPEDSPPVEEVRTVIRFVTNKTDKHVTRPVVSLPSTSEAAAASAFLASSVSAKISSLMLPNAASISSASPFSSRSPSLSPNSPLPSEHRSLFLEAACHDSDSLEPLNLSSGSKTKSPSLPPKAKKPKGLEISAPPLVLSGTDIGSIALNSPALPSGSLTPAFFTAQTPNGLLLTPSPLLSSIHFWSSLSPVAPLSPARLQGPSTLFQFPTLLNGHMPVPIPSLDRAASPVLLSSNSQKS
Procedure, shortened: as §1

FEV = biological target: T7, FEV (Homo sapiens, UniProt Q99581 1-238); conditions: protein: recombinant; tags: N-terminal GST; dsDNA, one strand shown
T7 sequence: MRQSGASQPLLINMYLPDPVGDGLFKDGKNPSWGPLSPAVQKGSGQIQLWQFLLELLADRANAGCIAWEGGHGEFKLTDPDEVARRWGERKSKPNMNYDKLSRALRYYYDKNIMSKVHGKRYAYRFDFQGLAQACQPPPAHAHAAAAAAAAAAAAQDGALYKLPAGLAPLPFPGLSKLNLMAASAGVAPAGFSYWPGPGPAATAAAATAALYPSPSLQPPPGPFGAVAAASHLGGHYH
Procedure, shortened: as §1

ETV5 = ETV5 (Homo sapiens, UniProt P41161 1-510); conditions: protein: recombinant; tags: N-terminal GST; dsDNA, one strand shown
ETV5, sequence (P41161 whole entry): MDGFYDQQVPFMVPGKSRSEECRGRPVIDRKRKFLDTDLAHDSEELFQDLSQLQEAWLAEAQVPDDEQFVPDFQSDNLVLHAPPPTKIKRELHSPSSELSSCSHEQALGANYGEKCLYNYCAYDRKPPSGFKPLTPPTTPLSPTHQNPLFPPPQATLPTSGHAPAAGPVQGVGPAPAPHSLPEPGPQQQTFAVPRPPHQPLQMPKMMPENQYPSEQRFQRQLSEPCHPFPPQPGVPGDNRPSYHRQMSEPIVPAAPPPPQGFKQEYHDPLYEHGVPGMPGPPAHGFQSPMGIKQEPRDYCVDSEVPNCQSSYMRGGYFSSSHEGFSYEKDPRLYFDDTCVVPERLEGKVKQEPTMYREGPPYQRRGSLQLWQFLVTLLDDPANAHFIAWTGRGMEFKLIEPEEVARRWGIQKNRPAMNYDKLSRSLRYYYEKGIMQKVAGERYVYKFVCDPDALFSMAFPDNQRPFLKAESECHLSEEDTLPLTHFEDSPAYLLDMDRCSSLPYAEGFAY
Procedure, shortened: as §1

HSF1 = HSF1 (Homo sapiens, UniProt Q00613 1-529); conditions: protein: recombinant; tags: N-terminal GST; chain copies: 3; dsDNA, one strand shown
HSF1, sequence (Q00613 whole entry): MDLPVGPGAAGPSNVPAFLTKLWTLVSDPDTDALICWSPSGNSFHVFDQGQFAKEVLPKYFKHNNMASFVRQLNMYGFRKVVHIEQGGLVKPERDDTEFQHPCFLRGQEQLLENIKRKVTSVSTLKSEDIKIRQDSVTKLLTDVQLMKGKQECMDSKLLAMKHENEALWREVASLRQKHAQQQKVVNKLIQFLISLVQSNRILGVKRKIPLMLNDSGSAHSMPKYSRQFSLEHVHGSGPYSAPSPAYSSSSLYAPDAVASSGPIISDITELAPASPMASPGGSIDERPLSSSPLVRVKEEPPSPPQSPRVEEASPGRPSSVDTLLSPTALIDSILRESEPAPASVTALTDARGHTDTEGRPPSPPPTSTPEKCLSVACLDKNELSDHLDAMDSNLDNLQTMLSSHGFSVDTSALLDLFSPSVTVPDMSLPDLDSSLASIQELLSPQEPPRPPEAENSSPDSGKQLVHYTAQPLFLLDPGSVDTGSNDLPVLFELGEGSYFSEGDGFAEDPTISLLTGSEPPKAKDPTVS
Procedure, shortened: as §1

SPIC = biological target: T8, SPIC (Homo sapiens, UniProt Q8N5J4 1-248); conditions: protein: recombinant; tags: N-terminal GST; dsDNA, one strand shown
T8 sequence: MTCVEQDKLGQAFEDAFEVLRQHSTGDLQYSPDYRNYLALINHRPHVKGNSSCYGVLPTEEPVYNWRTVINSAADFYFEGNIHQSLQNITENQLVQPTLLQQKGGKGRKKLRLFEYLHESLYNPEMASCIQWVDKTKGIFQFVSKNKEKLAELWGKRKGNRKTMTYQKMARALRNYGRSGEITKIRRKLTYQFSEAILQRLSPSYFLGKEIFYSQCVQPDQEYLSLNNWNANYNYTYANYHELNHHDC
Procedure, shortened: as §1

ELF4 = ELF4 (Homo sapiens, UniProt Q99607 1-663); conditions: protein: recombinant; tags: N-terminal GST; dsDNA, one strand shown
ELF4, sequence (Q99607 whole entry): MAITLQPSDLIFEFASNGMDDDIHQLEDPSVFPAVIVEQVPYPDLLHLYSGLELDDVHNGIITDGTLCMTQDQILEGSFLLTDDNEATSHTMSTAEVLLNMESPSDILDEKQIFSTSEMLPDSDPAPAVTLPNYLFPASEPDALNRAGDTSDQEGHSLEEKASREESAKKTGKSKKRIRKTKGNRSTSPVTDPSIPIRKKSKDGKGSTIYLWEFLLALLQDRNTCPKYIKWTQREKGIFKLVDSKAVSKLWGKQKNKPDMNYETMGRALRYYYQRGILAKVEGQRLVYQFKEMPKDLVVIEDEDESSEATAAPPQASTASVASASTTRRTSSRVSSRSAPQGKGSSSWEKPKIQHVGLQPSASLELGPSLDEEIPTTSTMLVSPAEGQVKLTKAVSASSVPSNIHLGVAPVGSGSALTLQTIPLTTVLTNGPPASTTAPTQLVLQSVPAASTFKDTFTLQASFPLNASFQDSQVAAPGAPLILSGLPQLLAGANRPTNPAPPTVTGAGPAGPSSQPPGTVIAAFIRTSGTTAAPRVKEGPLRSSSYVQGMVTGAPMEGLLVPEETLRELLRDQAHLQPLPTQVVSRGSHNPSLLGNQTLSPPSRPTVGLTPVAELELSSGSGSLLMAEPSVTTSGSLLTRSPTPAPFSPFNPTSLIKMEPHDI
Procedure, shortened: as §1

ELK4 = biological target: T9, ELK4 (Homo sapiens, UniProt P28324-2 1-405); conditions: protein: recombinant; tags: N-terminal GST; dsDNA, one strand shown
T9 sequence: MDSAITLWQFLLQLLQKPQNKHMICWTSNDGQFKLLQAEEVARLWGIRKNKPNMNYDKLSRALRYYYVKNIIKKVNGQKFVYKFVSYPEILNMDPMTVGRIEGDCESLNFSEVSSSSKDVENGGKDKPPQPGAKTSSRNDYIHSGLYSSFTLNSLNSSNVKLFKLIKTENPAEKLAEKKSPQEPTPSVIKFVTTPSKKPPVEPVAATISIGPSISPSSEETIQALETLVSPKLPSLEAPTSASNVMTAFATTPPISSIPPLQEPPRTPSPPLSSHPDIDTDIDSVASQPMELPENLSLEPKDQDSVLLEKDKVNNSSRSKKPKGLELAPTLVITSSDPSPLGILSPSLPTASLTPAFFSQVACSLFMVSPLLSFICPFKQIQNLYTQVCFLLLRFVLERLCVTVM
Procedure, shortened: as §1

ETV2 = biological target: T10, ETV2 (Homo sapiens, UniProt O00321 1-342); conditions: protein: recombinant; tags: N-terminal GST; dsDNA, one strand shown
T10 sequence: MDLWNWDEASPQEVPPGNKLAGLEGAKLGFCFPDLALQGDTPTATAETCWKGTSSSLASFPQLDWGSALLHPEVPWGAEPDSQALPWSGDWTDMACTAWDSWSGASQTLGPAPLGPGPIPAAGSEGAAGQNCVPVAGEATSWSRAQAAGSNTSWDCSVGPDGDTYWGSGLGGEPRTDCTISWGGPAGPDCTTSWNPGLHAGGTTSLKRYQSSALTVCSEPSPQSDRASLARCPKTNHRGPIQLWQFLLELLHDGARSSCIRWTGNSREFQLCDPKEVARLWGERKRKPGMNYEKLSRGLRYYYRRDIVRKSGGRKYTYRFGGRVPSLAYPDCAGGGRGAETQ
Procedure, shortened: as §1

ELF3 = biological target: T11, ELF3 (Homo sapiens, UniProt P78545 1-371); conditions: protein: recombinant; tags: N-terminal GST; dsDNA, one strand shown
T11 sequence: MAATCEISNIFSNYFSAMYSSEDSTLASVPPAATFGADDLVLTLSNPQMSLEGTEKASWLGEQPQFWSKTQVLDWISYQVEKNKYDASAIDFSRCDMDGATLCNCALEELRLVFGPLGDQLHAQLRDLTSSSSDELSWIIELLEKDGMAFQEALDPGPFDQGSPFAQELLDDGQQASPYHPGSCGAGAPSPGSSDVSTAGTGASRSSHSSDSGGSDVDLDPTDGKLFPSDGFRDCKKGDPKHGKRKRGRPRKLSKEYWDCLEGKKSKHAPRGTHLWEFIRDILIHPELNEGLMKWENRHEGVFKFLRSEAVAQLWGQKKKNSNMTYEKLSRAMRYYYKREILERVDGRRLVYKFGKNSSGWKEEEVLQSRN
Procedure, shortened: as §1

CRX = CRX (Homo sapiens, UniProt O43186 1-299); conditions: protein: recombinant; tags: N-terminal GST; dsDNA, one strand shown
CRX, sequence (O43186 whole entry): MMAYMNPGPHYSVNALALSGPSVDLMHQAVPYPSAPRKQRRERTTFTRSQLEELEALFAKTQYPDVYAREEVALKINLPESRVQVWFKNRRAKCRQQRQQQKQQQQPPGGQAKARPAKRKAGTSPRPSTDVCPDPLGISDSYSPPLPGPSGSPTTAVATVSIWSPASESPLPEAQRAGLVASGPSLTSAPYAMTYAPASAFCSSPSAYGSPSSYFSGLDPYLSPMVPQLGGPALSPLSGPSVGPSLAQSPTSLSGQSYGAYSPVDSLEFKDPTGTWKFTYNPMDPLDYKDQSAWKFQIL
Procedure, shortened: as §1

ETV1 = ETV1 (Homo sapiens, UniProt P50549 1-477); conditions: protein: recombinant; tags: N-terminal GST; dsDNA, one strand shown
ETV1, sequence (P50549 whole entry): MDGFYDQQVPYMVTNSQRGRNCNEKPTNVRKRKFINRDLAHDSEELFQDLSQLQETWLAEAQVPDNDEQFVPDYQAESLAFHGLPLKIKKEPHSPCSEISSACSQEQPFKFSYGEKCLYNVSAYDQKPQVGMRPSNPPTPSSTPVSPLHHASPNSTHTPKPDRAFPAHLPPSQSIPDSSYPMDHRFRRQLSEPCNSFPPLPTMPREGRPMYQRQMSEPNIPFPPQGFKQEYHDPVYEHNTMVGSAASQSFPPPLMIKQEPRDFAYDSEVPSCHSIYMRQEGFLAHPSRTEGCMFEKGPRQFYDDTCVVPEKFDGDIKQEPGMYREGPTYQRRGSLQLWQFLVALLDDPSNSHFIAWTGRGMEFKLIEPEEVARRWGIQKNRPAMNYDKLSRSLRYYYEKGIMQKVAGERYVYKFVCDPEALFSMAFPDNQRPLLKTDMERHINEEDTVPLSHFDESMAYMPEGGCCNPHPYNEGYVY
Procedure, shortened: as §1

TATTGA
binding signal (FLI1): 1.1 fold enrichment (6-mer frequency, TF over GST control)
binding signal (ELK1): 1.16 fold enrichment (6-mer frequency, TF over GST control)
binding signal (GABPA): 1.09 fold enrichment (6-mer frequency, TF over GST control)
binding signal (ERG): 1.13 fold enrichment (6-mer frequency, TF over GST control)
binding signal (ELF1): 1.18 fold enrichment (6-mer frequency, TF over GST control)
binding signal (EHF): 1.15 fold enrichment (6-mer frequency, TF over GST control)
binding signal (SPI1): 1.05 fold enrichment (6-mer frequency, TF over GST control)
binding signal (SPIB): 1.11 fold enrichment (6-mer frequency, TF over GST control)
binding signal (ELK3): 1.01 fold enrichment (6-mer frequency, TF over GST control)
binding signal (FEV): 1.1 fold enrichment (6-mer frequency, TF over GST control)
binding signal (ETV5): 1.1 fold enrichment (6-mer frequency, TF over GST control)
binding signal (HSF1): 1.14 fold enrichment (6-mer frequency, TF over GST control)
binding signal (SPIC): 1.2 fold enrichment (6-mer frequency, TF over GST control)
binding signal (ELF4): 1.17 fold enrichment (6-mer frequency, TF over GST control)
binding signal (ELK4): 1.17 fold enrichment (6-mer frequency, TF over GST control)
binding signal (ETV2): 1.14 fold enrichment (6-mer frequency, TF over GST control)
binding signal (ELF3): 1.19 fold enrichment (6-mer frequency, TF over GST control)
binding signal (CRX): 1.29 fold enrichment (6-mer frequency, TF over GST control)
binding signal (ETV1): 1.16 fold enrichment (6-mer frequency, TF over GST control)

— paper PMC7862700, “An all-to-all approach to the identification of sequence-specific readers for epigenetic DNA modifications on cytosine”
